Screens from PubChem.
Only some compounds are listed: those with a hit (about 3.5% of all), similar ones and a draw of the others.
ERa coact pot = enhances coactivator binding to human estrogen receptor alpha; coactivator binding (% of control), % at 25.6 µM; 86,000 tested, 1.3% active; TR-FRET ERalpha-LBD/SRC-Cy5 coactivator binding, 2 h; 100 = basal binding, no effect; P03372; AID 639; in the data active = activity above about 200%;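 note: binding measured in presence of low estradiol as agonist stimulus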
CD11b adhes enh = increases human CD11b/CD18 adhesion to fibrinogen; P05107+P11215; K562 CD11b/CD18 adhesion to fibrinogen, ATPlite luminescence; activation, % at 10 µM; 93,000 tested, 0.07% active; AID 1499;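 active = 10 µM primary screen giving 50% or more activity, confirmed by 40% or more on retest at that dose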
FAK blocker = FAK (human) kinase inhibition; Q05397; inhibition, %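 (tested at 7 µM)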; AID 727; 97,000 tested, 0.84% active; biochemical FAK kinase activity assay; in the data active = inhibition above about 19%
ERa coact inh = ER-alpha (human) coactivator binding inhibition | 86,000 tested, 1.7% active | AID 629 | P03372 | TR-FRET ER-alpha LBD / SRC-1 peptide, estradiol-bound | inhibition, % at 25.6 µM; in the data active = inhibition above about 50%
ERb coact inh = ER-beta (human) coactivator binding inhibition. inhibition, % at 25.6 µM. Q92731. TR-FRET ER-beta LBD / SRC1-Cy5 peptide binding; receptor agonist-loaded with 1 µM estradiol. 86,000 tested, 1.3% active;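 active = compounds whose percent inhibition of the receptor-coactivator binding signal exceeds about 50% in the single-dose screen, limit read from the data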
Target sequence (Q92731 whole entry, looked up, the tested form may be a part): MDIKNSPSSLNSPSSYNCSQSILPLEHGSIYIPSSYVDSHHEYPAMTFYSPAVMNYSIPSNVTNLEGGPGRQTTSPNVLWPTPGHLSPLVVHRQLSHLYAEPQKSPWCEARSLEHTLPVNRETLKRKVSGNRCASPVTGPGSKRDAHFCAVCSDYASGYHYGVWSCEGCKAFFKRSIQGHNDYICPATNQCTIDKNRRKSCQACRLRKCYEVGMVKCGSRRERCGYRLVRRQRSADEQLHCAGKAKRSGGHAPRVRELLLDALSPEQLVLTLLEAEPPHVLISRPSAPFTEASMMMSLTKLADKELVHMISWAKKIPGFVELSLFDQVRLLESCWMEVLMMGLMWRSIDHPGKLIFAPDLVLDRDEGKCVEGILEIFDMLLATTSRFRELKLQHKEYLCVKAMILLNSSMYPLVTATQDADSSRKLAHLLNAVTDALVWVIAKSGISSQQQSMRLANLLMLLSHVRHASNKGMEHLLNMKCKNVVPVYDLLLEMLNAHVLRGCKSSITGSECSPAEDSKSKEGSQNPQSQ
CD11b adhes inh = CD11b/CD18-fibrinogen binding inhibition; K562 CD11b/CD18 adhesion to fibrinogen, ATPlite luminescence; Mn2+ added to activate the integrin; P05107+P11215; 93,000 tested, 0.54% active; AID 1497; inhibition, % at 10 µM;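 active = primary inhibition of 50% or more at 10 µM, then 40% or more on retest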
A number is an active result; n = inactive; x = no result given; [ ] = remark or other dose.

SMILES | ERa coact pot | CD11b adhes enh | FAK blocker | ERa coact inh | ERb coact inh | CD11b adhes inh
C#CC[N+]1(CC#Cc2ccc(C#CC[N+]3(CC#C)CCOCC3)cc2)CCOCC1 | n | x | n | n | 60[fluorescence artefact?] | x
O=c1c2c3c(sc2n(CCN2CCCC2)c(=O)n1Cc1ccco1)CCCCC3 | n | n | x | n | n | n
CCN(CC)S(=O)(=O)c1ccc(Nc2nc3ccccc3n3nnnc23)cc1 | n | n | x | 84.6[fluorescence artefact?] | n | n
O=C(c1ccccc1S(=O)(=O)NCC(O)COc1ccc([N+](=O)[O-])cc1)N1CCCCC1 (stereo not given) | n | x | n | n | n | x
O=C(CSc1nnc(Nc2ccccc2)s1)NCc1ccco1 | n | n | n | n | n | n
CC(C)c1noc2ncc(C(=O)c3cc(Cl)cc(Cl)c3O)cc12 | n | n | n | n | n | 95
N/C(=N\OC(=O)COc1ccccc1)c1ccc(Cl)cc1 | x | n | x | x | x | n
COc1cc(CN(C)Cc2ccccc2)cc(OC)c1O | x | n | n | x | x | 87
COc1ccc(-c2n[nH]c(C(F)(F)F)c2-c2cc3ccccc3o2)c(O)c1 | 239 | n | n | n | n | n
CCCNc1nc(N2CCOCC2)nc(N2CCOCC2)n1 | n | n | n | n | 55 | n
Nc1nc(NC(=O)Cc2ccccc2)nn1-c1ccccc1 | n | n | x | n | n | n
Cc1ccc2cc(C#N)c(N3CCCN(S(=O)(=O)c4ccc(F)cc4)CC3)nc2c1 | 349[fluorescence artefact?] | x | n | n | 51[fluorescence artefact?] | x
COc1ccc(CCN(C)Cc2ccc(OC)c(OCc3ccccc3)c2)cc1OC | x | n | n | x | x | n
CCn1c(=O)cc(C(=O)OC)sc1=Nc1ccc(F)c(F)c1 | n | n | n | n | 95[fluorescence artefact?] | n
O=C(Nc1ccc(F)cc1)c1ccc(CSc2ccccc2)o1 | x | n | x | x | x | 97
O=C(CCn1cccc1)Nc1ccc(F)cc1 | n | n | n | n | n | n
CC1(C)Cc2c(sc3ncn4nc(-c5ccco5)nc4c23)CO1 | n | x | 32.6 | n | n | x
CC(=O)Nc1cc2c(cc1C(=O)c1ccccc1)OCCO2 | n | n | n | n | 63 | n
CCc1cccc(CC)c1NC(=O)COC(=O)c1ccccc1-c1nc2ccccc2s1 | x | n | x | x | x | n
COc1ccc(C(=O)Nc2cc(C)c3c(=O)oc4ccccc4c3n2)cc1 | n | n | n | 53[fluorescence artefact?] | n | n
O=C1CC(c2ccc(F)cc2)Cc2nc(N3CCc4ccccc43)ncc21 (stereo not given) | 203[fluorescence artefact?] | n | x | n | n | n
COc1ccc(-c2nnc(SCC(=O)Nc3sc4c(c3C#N)CCCC4)n2-c2ccccc2)cc1 | 230[fluorescence artefact?] | x | n | n | n | x
CCn1c(SCC(=O)N2CCOCC2)nnc1-c1cccs1 | n | n | n | n | n | n
COC(=O)c1ccc(CSc2nnc3c(Cl)cc(Cl)cn23)o1 | n | n | n | n | n | n
N#CC(c1ccc(F)cc1)c1ccc(C(=O)c2ccc(F)cc2)cc1 (stereo not given) | n | n | n | n | n | 87
SMILES | ERa coact pot | CD11b adhes enh | FAK blocker | ERa coact inh | ERb coact inh | CD11b adhes inh
COc1cc(C(=O)Oc2c(CN3CCOCC3)cc(Cl)c3cccnc23)cc(OC)c1OC | 218 | n | n | n | n | n
CC1(C)CC(=O)C(C=Nc2ccccc2Sc2ccccc2)=C(O)C1 | n | n | n | n | n | n
Cc1cc2cc(CN3C(=O)c4ccccc4C3=O)ccc2n1C | 299.7[fluorescence artefact?] | x | x | n | n | x
COC(=O)c1cc(C(=O)Nc2ccc(C)cn2)cc([N+](=O)[O-])c1 | x | n | n | x | x | n
Cc1cccc(C)c1NC(=S)N(c1ccccc1)C(C)C | x | n | x | x | x | n
Cc1ccc(C)c(Cc2c(C)nc3c(C(=O)N4CCOCC4)cnn3c2C)c1 | n | n | n | n | n | n
CSc1nc2ccc3nc(NC(=O)c4ccc(Cl)s4)sc3c2s1 | n | n | n | 59[fluorescence artefact?] | n | n
COc1ccc(N2CCN(Cc3nc4ccccc4c(=O)[nH]3)CC2)cc1 | n | n | n | n | n | n
CCOC(=O)C1=C(O)/C(=C\c2ccc(CNS(=O)(=O)c3ccc(Br)cc3)o2)N=C1C | x | n | x | x | x | n
CCC1CCCCN1C(=O)c1c[nH]c2ccc(S(=O)(=O)N(C)c3ccc(Cl)cc3)cc2c1=O (stereo not given) | n | n | n | 58[fluorescence artefact?] | n | n
Cc1nn(-c2ccc(F)cc2)c2sc(C(=O)OCC(=O)N3CCC(C)CC3)cc12 | n | n | n | n | n | n
COC(=O)N/N=C\c1c(C)nn(-c2ccccc2)c1Cl | x | n | x | x | x | n
CCCCNC(=O)NC1(C(F)(F)F)Oc2ccccc2O1 | n | n | n | n | n | n
O=c1c2ccccc2nc(CSc2nnnn2-c2ccccc2)n1-c1ccccc1Cl | n | x | n | 78[fluorescence artefact?] | 59[fluorescence artefact?] | x
COc1cccc(C2CC(c3ccccc3OC)n3ncnc3N2)c1 (stereo not given) | 595[fluorescence artefact?] | n | n | n | n | n
CCn1c(-c2ccc(N(C)C)cc2)nc2ccccc21 | n | n | n | n | n | 59
CCOC(=O)NC(=O)/C(C#N)=N/Nc1c(F)cccc1F | n | n | n | n | n | n
O=C(c1cccs1)c1coc2ccc(O)cc12 | n | n | n | n | n | n
CCOc1ccc2[nH]c(=O)c(CN(Cc3ccc(F)cc3)C(=O)N3CCCC3)cc2c1 | 331[fluorescence artefact?] | n | n | n | n | n
COc1ccccc1S(=O)(=O)Cc1ccc(C(=O)N2CCCC2)o1 | 208 | n | n | n | n | n
COc1ccccc1NC(=O)COc1ccc(C(=O)OCC(=O)N2CCCC2=O)cc1OC | 349[fluorescence artefact?] | n | n | n | n | n
Cc1ccc2c(c1)cc(CN(CCc1ccccc1)C(=O)N1CCOCC1)c1nnnn12 | n | n | n | 65[fluorescence artefact?] | n | n
CCN1CCCC1CNC(=O)Cn1cccc1C(=O)c1ccccc1C (stereo not given) | n | n | n | n | n | n
c1ccc(Cn2c(CSc3nnnn3-c3ccccc3)nc3ccccc32)cc1 | n | n | n | 64[fluorescence artefact?] | n | n
Cc1ccc2oc(Nc3nc(C)cc(C)n3)nc2c1 | n | n | n | n | n | n
COC(=O)c1[nH]c(C)c(/C(O)=C2\C(=O)C(=O)N(CCN(C)C)C2c2ccc(C)o2)c1C (stereo not given) | n | n | n | n | n | n
c1cncc(-c2nc3ccccc3o2)c1 | n | n | n | n | n | n
COCC(=O)Nc1cc(C)c2c(=O)oc3ccccc3c2n1 | n | x | x | n | n | x
